Data taken from PubChem BioAssay AID504453 (The Scripps Research Institute Molecular Screening Center, 2011).
Potency and affinity values are given separately. Activity calls are given as the source filed them. No rule for the calls is given here.

Target: Peroxisome proliferator-activated receptor gamma (Homo sapiens) (UniProt P37231)
Test: PPARg ligand-binding domain binders, dose response, PPARg partial agonist project, biochemical, fluorescence polarization, PolarScreen (AID 504453)
Conditions: fluorescence polarization competition; series mostly up to 10 µM

Peroxisome proliferator-activated receptor gamma (Homo sapiens), sequence (P37231 232-505 limits assumed): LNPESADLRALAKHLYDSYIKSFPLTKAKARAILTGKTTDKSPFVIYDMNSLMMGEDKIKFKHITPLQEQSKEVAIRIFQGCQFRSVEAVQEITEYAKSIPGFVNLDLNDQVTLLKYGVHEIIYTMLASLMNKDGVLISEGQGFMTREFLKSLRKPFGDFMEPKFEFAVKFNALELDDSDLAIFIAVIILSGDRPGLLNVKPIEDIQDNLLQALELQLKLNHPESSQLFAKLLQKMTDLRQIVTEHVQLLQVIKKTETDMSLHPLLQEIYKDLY

outcome, inactive:
CN1CCN(S(=O)(=O)c2ccc(Sc3nc4ccccc4[nH]3)c3nsnc23)CC1
O=C(Nc1ccccc1Cl)C(=O)c1cn(CC(=O)N2CCOCC2)c2ccccc12
O=C(CSc1nc(=O)n(CCN2CCOCC2)c2c1CCCC2)Nc1cccc([N+](=O)[O-])c1
COc1ccc2c(c1)c(=O)c(C(=O)c1ccc(C)cc1)cn2CC(=O)Nc1ccc(F)cc1
CCOc1ccc(C2c3[nH]c4ccccc4c3CCN2Cc2cccn2-c2ncccn2)cc1 (stereo unspecified)
COc1ccccc1-n1cc(C(=O)c2cc(Cl)ccc2O)cc(C#N)c1=O
COc1cccc(Cn2nc3c4cc(F)ccc4n(Cc4ccc(F)cc4)cc-3c2=O)c1
COc1ccc2c(c1)c(=O)c(C(=O)c1ccc(F)cc1)cn2CC(=O)Nc1ccc(F)cc1
COc1ccccc1N1C(=O)C2C(C(=O)c3ccccc3)=NN(c3ccc(C)cc3)C2C1=O (stereo unspecified)
Cc1cc(C(=O)CN2C(=O)C(=O)N(Cc3ccccc3)C2=O)c(C)n1-c1ccc2c(c1)OCCO2
O=C(C1=C(O)C(=O)N(c2nc3ccc(Cl)cc3s2)C1c1ccco1)c1ccco1 (stereo unspecified)
